# AMA1 RON2 block: qHTS for Inhibitors of AMA1-RON; Towards Development of Antimalarial Drug Lead: Primary Screen | AlphaScreen AMA1-biotinylated RON2 peptide binding | Potency, µM (doses to about 58.2 µM), without a hit: at the top dose activity change, negative = inhibition, usual class: inhibitors | 360,000 tested, 0.2% active;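 further: 0% = vehicle wells and -100% = peptide control; nearly all actives have a fitted effect of over 45% in size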
#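 AMA1 (3D7) with his tag at 25 nM final met compounds first, then biotinylated RON2 peptide at 25 nM; detection used donor plus acceptor beads, 10 µg/mL apiece, read by AlphaScreen after 30 min at room temperature.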
# Pf growth 48h: Primary qHTS for delayed death inhibitors of the malarial parasite plastid, 48 hour incubation; P. falciparum luciferase growth in erythrocytes, 48 h; Potency, µM (series often up to 28.7 µM), without a hit: at the top dose activity change, negative = inhibition, most hits filed as inhibitors; 310,000 tested, 5.9% active; AID 504832, 2011; further: on the % scale 0 is the no-effect control and ±100 the full control effect
#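 Luminescence readout; reporter = integrated firefly luciferase in P. falciparum. RBC culture at 2% hematocrit, 0.1% parasitemia final, 37 C/5% CO2; decreased signal taken as growth inhibition.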
# Sm TGR block: qHTS Assay for the Inhibitors of Schistosoma Mansoni Peroxiredoxins | Schistosoma mansoni thioredoxin glutathione reductase (TGR), Q962Y6 | purified TGR, DTNB reduction, TNB absorbance 405 nm | Potency, µM (highest dose often 114 µM), without a hit: top-dose activity change, negative = inhibition, usual class: inhibitors | 360,000 tested, 3% active; further: on the % scale 0 is the no-effect control and ±100 the full control effect; nearly all actives have a fitted effect of over 60% in size
#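 Kinetic colorimetric format: TGR-catalysed, NADPH-driven DTNB reduction monitored via TNB absorbance. Enzyme dispensed at 20 nM; compound exposure 15 min at room temperature before reaction start.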
# NS1 function inh: qHTS Assay for Inhibitors of Influenza NS1 Protein Function | Potency, µM (highest dose often 46.1 µM), for inactives: at the highest dose activity, positive = more growth | 270,000 tested, 0.4% active; calls by dose curve; further: actives are rising curves; nearly all actives have a fitted effect of over 50% in size
#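 OD600 was taken as the measure of yeast growth restored by compound in an NS1-expressing S. cerevisiae strain. Cells had been washed out of glucose medium and diluted 1:100 into galactose -URA medium, pH 6.0.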
# Pf growth 96h: Primary qHTS for delayed death inhibitors of the malarial parasite plastid, 96 hour incubation; 320,000 tested, 6.9% active; AID 504834, 2011; Potency, µM (top dose mostly 28.7 µM), inactives show at the highest dose activity change, negative = inhibition, actives largely listed as inhibitors; P. falciparum luciferase reporter growth, 96 h; further: on the % scale 0 is the no-effect control and ±100 the full control effect
#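 Plates of compound plus infected erythrocytes (2% hematocrit, 0.05% parasitemia final) incubate 96 hours, 37 C, 5% CO2. Detection reagent added; reduced luminescence from the parasites' luciferase reporter flags inhibition.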
# Numbers without * were called inactive; ? = inconclusive; nt = not tested or not shown; [ ] = remark or other dose. Most compounds without a hit are left out; they make up all but 11% or so of the library. Unless noted, the call rests on the fitted dose curve; in most records, active means well fitted curve in the direction sought with a large enough effect; inconclusive means small, poorly fitted or top-dose-only effect, or another doubt; inactive means no such curve, though single readings can be large; an effect the other way counts as inactive or inconclusive. Potency means the concentration at half of the fitted maximal effect.
SMILES,AMA1 RON2 block,Pf growth 48h,Sm TGR block,NS1 function inh,Pf growth 96h
COc1cccc(C(=O)NNC(=O)c2ccccc2)c1,4%,68%,2%,?,?
COC(=O)c1c(NC(=O)c2ccc(S(=O)(=O)N3CCC(C)CC3)cc2)sc2c1CCN(C)C2,nt,nt,0%,nt,nt
O=C(Nc1ccc(O)c(-c2nc3ccccc3o2)c1)C1(c2ccc(Cl)cc2)CCCC1,68%[11.6 µM],2.3µM*,0%,-13%,?
CCOC(=O)Cn1c(=NC(=O)CC)sc2c(C)cc(C)cc21,0%,?,0%,5%,-5%
Nc1ccc(-c2nnn(Cc3ccccc3)n2)cc1,-1%,nt,nt,nt,nt
CN(CCNC(=O)c1ccc(N2CCCC2=O)cc1)CCc1ccccc1,0%,?,-16%,-12%,8.3µM*
CCN1CCN(C(c2ccc(SC)cc2)c2c(O)cc(C)n(Cc3ccco3)c2=O)CC1 (stereo not given),nt,nt,3.5µM*,nt,nt
Cc1nn(CC(=O)N2CCc3ccccc32)c(C)c1S(=O)(=O)NC(C)(C)C,9%,nt,nt,nt,nt
C[n+]1cn(CC(O)COCc2ccccc2)c2ccccc21 (stereo not given),-1%,?,4%,7%,4.7µM*
O=C(CCC1CCCN(C(=O)c2ccsc2)C1)N1CCN(c2ccccn2)CC1 (stereo not given),-4%,?,1%,-1%,?
Cc1cccc(C)c1NC(=O)CN(C)C(=O)c1cccc(S(=O)(=O)N2CCN(c3ccc(F)cc3)CC2)c1,-14%,17µM*,7%,nt,?
Cc1c(Cc2ccccc2)c(=O)oc2cc(OC(C)C(=O)NCC3CCC(C(=O)O)CC3)c(Cl)cc12 (stereo not given),-1%,-15%,-1%,16%,10µM*
CC1=CC(C)(C)[N+](C)=CN1c1ccccc1,4%,?,-17%,5%,8.3µM*
N#CC1=C(SCC(=O)Nc2ccccc2)NC(=O)CC1c1ccco1 (stereo not given),-1%,nt,nt,nt,nt
CN(CC(=O)Nc1cccc(F)c1)C(=O)c1cn(-c2ccccc2)nc1-c1cccs1,-4%,nt,nt,nt,nt
O=C(Nc1cccc(F)c1)c1cccnc1,2%,-1%,-17%,-9%,7.4µM*
O=C1CC(c2ccc3c(c2)OCCO3)Oc2ccccc21 (stereo not given),7%,202%,-14%,-10%,191%
CN(C)S(=O)(=O)c1cccc(NC(=O)CO/N=C(\N)c2ccccc2)c1,-1%,-7%,10%,nt,24%
O=C(NNC(=O)c1ccccc1C(=O)O)c1cc2ccccc2o1,13%,?,10%,-10%,94%
COc1ccc(-c2cc(=O)c3ccccc3o2)cc1,-12%,89%,7%,-40%,?
CC(C)n1c(SCC(=O)Nc2ccc(F)cc2)nnc1C1CC1,3%,-21%,5%,10%,94%
Cc1ccc(N2CC(C)Cn3c2nc2c3c(=O)[nH]c(=O)n2C)cc1C (stereo not given),-4%,-10%,-10%,3%,-6%
O=C(CN1C(=O)c2ccccc2S1(=O)=O)N1CCN(c2ccccc2F)CC1,-7%,72%,-3%,4%,5.9µM*
COC(=O)c1cccc(C23CC4(C2)[C@H](CN(C)[C@@H]4c2ccccc2)C3c2ccc(C(F)(F)F)cc2)c1 (stereo not given in full),-19%,9.3µM*,-23%,7%,?
CC(C)Cn1cc(NC(=O)NCc2ccccc2Cl)c2ccccc2c1=O,nt,nt,9%,nt,nt
SMILES,AMA1 RON2 block,Pf growth 48h,Sm TGR block,NS1 function inh,Pf growth 96h
CCOc1cc(CN2CCC(CO)(Cc3cccc(C(F)(F)F)c3)CC2)ccc1OC,-6%,?,4%,-1%,10µM*
N#CC(C#N)=Cc1ccccc1OCc1ccccc1,nt,?,3.2µM*,-51%,-8%
C/C(=N\NC(=O)c1ccc(Cn2cc([N+](=O)[O-])cn2)o1)c1cccc(NC(=O)c2cccnc2)c1,19%,-27%,1%,10%,4.1µM*
Cc1ccc(C2(CC(=O)Nc3nccs3)CCOC(C(C)C)C2)cc1 (stereo not given),-1%,?,2%,1%,-89%
CSc1ccc(CCNC(=O)c2ccc(-c3nc(COc4ccccc4)c(C)o3)cc2)cc1,nt,nt,1%,nt,nt
NC(=O)c1ccc(CN2CCc3ccccc3C2)cc1,2%,0%,8%,11%,-26%
CCSC1(SCC)N=C(N)C2(C#N)C(c3ccc(OC)c(OC)c3OC)C12C#N (stereo not given),-10%,?,14µM*,-23%,12%
c1cncc(CNCc2cccnc2)c1,nt,nt,nt,3%,nt
Cc1ccc(C(=O)Nc2cc(Cl)ccc2Oc2ccccc2)cc1[N+](=O)[O-],-2%,13µM*,16%,9%,?
CC(=O)Nc1cccc(C(=O)OCc2csc(CC(=O)Nc3ccccc3C)n2)c1,-13%[11.6 µM],9.3µM*,-14%,nt,?
COc1ccc(N2CCN(C(=O)CNC(=O)c3ccc4ccccc4c3)CC2)cc1,0%,?,-4%,nt,-28%
CCN(CC)S(=O)(=O)c1ccc(S(=O)(=O)N(CC(=O)Nc2ccccc2)Cc2ccco2)cc1,-3%,-13%,28µM*,?,28%
O=C(CSc1nc2c(cnn2-c2ccc(F)cc2)c(=O)[nH]1)N1N=C(c2cccs2)CC1c1ccc(F)cc1 (stereo not given),nt,?,-10%,5%,9.3µM*
O=C1CC(N2CCSCC2)C(=O)N1c1cccc(Br)c1 (stereo not given),8%,?,45µM*,nt,1%
CCCc1c(C)c2cc(C)ccc2[nH]c1=O,-1%,15%,3%,-94%,9.3µM*
O=C(N/N=C/c1cccc([N+](=O)[O-])c1)C1CC1c1ccccc1 (stereo not given),9%,0%,1%,-2%,12µM*
COc1ccccc1CN(C)CC(=O)Nc1cccc(S(=O)(=O)N2CCCC2)c1,7%,nt,nt,nt,nt
C[C@@H]1CN([C@@H](C)CO)C(=O)c2cc(NS(=O)(=O)c3ccc(F)cc3)ccc2O[C@@H](C)CCCCO[C@H]1CN(C)C(=O)NC1CCCCC1,2%,nt,nt,nt,nt
CN(C)c1nc(N(C)C)nc(N2CC(=O)N(c3ccccc3)C2=N)n1,-4%,2.9µM*,-2%,nt,126%
Cc1cccn2c(=O)c(C=C(C#N)C#N)c(N3CCN(c4ccccc4)CC3)nc12,-15%,?,1%,3%,?
